Shown are actives, neighbours in structure and some others; about 7.3% of the full set was active somewhere.
Tau FP inhib – tau fibrillization inhibition (FP); P10636; K18 P301L tau heparin fibrillization, Alexa594 FP, 6 h; Potency, µM (series often up to 57.7 µM), inactives show at the highest dose activity, negative = inhibition, actives largely listed as inhibitors; actives 0.39% (n = 280,000); AID 1468; note: nearly all actives have a fitted effect of over 55% in size
Target sequence (P10636 561-689 P618L limits assumed): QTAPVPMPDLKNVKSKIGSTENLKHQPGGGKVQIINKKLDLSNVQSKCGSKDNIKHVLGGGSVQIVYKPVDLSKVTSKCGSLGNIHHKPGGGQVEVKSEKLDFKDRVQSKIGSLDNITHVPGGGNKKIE
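Compound effects on tau fibrillization are measured by Alexa 594 fluorescence polarization (ex 555, em 632 nm). K18 P301L tau is used at 15 uM with 0.24 uM labeled tracer, and 20 uM heparin induces aggregation over 6 hr at 37 C.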
VP16 counter – inhibits Gal4-VP16 luciferase reporter, ROR gamma counter-screen; Drosophila S2 Gal4-VP16 UAS-luciferase, luminescence, 20 h; Potency, µM (highest dose often 53.6 µM), without a hit: at the highest dose activity, negative = inhibition, most hits filed as inhibitors; actives 3.5% (n = 310,000);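 note: Gal4-VP16 expression switched on by copper sulfate through the metallothionein promoter; nearly all actives have a fitted effect of over 50% in size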
Tau fluor cs – counter-screen for tau fibril formation inhibitors; actives 0.93% (n = 280,000); tau K18 P301L Alexa594 fluorescence, heparin fibrillization; Potency, µM (titrated, usually from 57.7 µM), without a hit: at the top dose activity change, negative = decrease; AID 1463; note: nearly all actives have a fitted effect of over 55% in size
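Human tau K18 P301L (15 uM unlabeled, 0.24 uM Alexa 594-labeled) in 100 mM sodium acetate pH 7 with 20 uM heparin, 6 hr at 37 C. ThT 30 uM added, 1 hr ambient; Alexa 594 FP and total fluorescence read at 555/632 nm.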
Tau fibril ThT – tau fibrillization inhibition (ThT binding). Potency, µM (top dose mostly 57.4 µM), inactives show at the top dose activity, negative = inhibition, actives largely listed as inhibitors. recombinant tau K18 P301L (four-repeat tau fragment), heparin-induced fibrillization, ThT fluorescence. P10636. actives 2.1% (n = 270,000); note: nearly all actives have a fitted effect of over 55% in size
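Heparin-induced fibrillization of the P301L-mutant K18 repeat-domain fragment of human tau was followed by ThT binding in quantitative high-throughput format.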
RORg inh – ROR gamma (mouse) transcription inhibition; Potency, µM (series often up to 53.6 µM), for inactives: top-dose activity change, negative = inhibition, hits mostly inhibitors; P51450; actives 5.4% (n = 310,000); Drosophila S2 Gal4-RORgamma UAS-luciferase reporter, 20 h; note: nearly all actives have a fitted effect of over 60% in size
Target sequence (P51450 whole entry, looked up, the tested form may be a part): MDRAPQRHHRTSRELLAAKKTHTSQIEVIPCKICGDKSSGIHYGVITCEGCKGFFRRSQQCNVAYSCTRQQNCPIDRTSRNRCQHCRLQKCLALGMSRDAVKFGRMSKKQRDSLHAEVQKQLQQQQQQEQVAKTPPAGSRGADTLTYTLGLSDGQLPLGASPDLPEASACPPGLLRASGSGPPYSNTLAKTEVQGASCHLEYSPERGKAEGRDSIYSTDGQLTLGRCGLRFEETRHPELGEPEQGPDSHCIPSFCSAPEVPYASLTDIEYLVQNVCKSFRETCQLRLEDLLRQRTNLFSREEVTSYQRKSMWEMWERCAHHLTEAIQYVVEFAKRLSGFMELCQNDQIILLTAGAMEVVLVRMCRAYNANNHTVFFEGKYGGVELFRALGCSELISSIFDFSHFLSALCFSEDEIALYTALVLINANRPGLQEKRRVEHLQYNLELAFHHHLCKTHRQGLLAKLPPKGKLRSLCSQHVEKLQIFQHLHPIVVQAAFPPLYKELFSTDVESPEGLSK
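Luminescence from a UAS-regulated Photinus luciferase reporter in stably transfected Drosophila Schneider cells is measured; decreased signal marks ROR gamma inhibition. Fusion expression is induced by 700 uM copper sulfate for 20 hr.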
The depositor's hits bear a star; ? = inconclusive; nt = no result given; [ ] = dose if it differs, or a comment. Calls come from the whole dose curve; as a rule, active = well fitted curve in the direction sought with a large enough effect; inconclusive = small, poorly fitted or top-dose-only effect, or another doubt; inactive = no such curve, though single readings can be large; an effect the other way counts as inactive or inconclusive. % is set by controls: 0 for no effect and ±100 for the full control effect; potency is the fitted concentration of half-maximal effect.

SMILES | Tau FP inhib | VP16 counter | Tau fluor cs | Tau fibril ThT | RORg inh
COCCN(C(=S)Nc1ccc(C)cc1C)C(C)c1ccco1 (centres undefined) | -2% | -96% | -15% | -12% | 14µM*
CCn1nc(NS(=O)(=O)c2ccc([N+](=O)[O-])cc2)c2cc3ccccc3nc21 | nt | 2% | nt | nt | -13%
CC(=C/c1ccccc1)/C=N/n1c(-c2ccncc2)n[nH]c1=S | -3% | -3% | -19% | ? | ?
CCOc1ccc(C2c3c(oc4ccc(C)cc4c3=O)C(=O)N2CCCN2CCOCC2)cc1 (centres undefined) | -9% | nt | -4% | -5% | nt
O=C(O)c1cc(-c2c[nH]c3ccccc23)nc2cc3ccccc3cc12 | 6% | -19% | ? | nt | 5µM*
Cc1ccc(/C=C2\SC(=S)N(CCCC(=O)NC3CCCC3)C2=O)cc1 | nt | ? | nt | nt | 1.6µM*
Cc1nc(COC(=O)c2cc(O)c3ccccc3c2O)cs1 | ? | -13% | ? | 25µM* | ?
CCOc1ccc(NC(=S)NC(=O)c2ccco2)cc1 | 2% | ? | -18% | ? | 6.3µM*
CN(C)C(=S)Nc1cccc(F)c1 | 4% | 2% | -3% | 2% | 17%
Cn1c(O)c(N=NC(=O)c2ccccc2O)c2ccccc21 | 8% | -25% | -11% | 13µM* | -41%
COC(=O)[C@@]1(Cc2ccc(OC)cc2)[C@H]2c3cc(C(=O)N(C)C)n(CCN4CNCC4=O)c3C[C@H]2CN1C(=O)c1ccccc1 | 5% | -21% | -1% | 2% | 13%
COc1cc2c(cc1NC(=O)COC(=O)CNS(=O)(=O)c1ccc(C)cc1)oc1ccccc12 | -14% | 4µM* | -22% | -18% | 11µM*
CO[C@H]1C=CO[C@@]2(C)Oc3c(C)c(O)c4c(O)c(c(C=NN5CCN(C6CCCC6)CC5)c(O)c4c3C2=O)NC(=O)C(C)=CC=C[C@H](C)[C@H](O)[C@@H](C)[C@@H](O)[C@@H](C)[C@H](OC(C)=O)[C@@H]1C | -16% | -7% | -26% | 18µM* | -7%
CC1CCc2nc3sc4c(c3c(N)c2C1)CCCC4 (centres undefined) | 2% | -14% | -3% | ? | -36%
COc1ccc(NC(=O)c2ccc(Cn3cc(Cl)cn3)cc2)cc1 | 6% | -10% | 20%[2.34 µM] | 2% | 31%
COc1cccc2cc(C(C)N(CCCN3CCOCC3)C(=O)Nc3ccccc3)oc12 (centres undefined) | -8% | -3% | -9% | -11% | 2%
Cc1ccc(-c2ccc(/C=C3\SC(N4CCOCC4)=NC3=O)o2)cc1 | -5% | -7% | ? | 13µM* | 18%
Cc1nnc(SCC(=O)Nc2cc(Cl)ccc2Cl)n1CC1CCCO1 (centres undefined) | nt | -8% | nt | nt | -4%
O=C(CSc1nnc(-c2cccnc2)n1Cc1ccco1)N1c2ccccc2Sc2ccccc21 | 6% | ? | -5% | ? | 13µM*
Cc1nc(-c2ccccc2)sc1-c1ccn[nH]1 | -2% | ? | -2% | -5% | -43%
COc1cc(N)c(Cl)cc1C(=O)N[C@H]1CCN(CCCOc2ccc(F)cc2)C[C@@H]1OC | 4% | 13% | -18% | -17% | 36%
C(=C\c1nc(-c2ccccc2)oc1Nc1ccc2ccccc2c1)/c1ccccc1 | 8% | -8% | -5% | -6% | -6%
CN(Cc1ccccc1)S(=O)(=O)c1ccc(C(=O)Nc2nnc(C3CC3)o2)cc1 | 4% | 0.56µM* | -6% | -12% | 0.28µM*
Cc1ccc(-c2cc(C(=O)N3CCc4ccccc4C3)[nH]n2)cc1C | nt | -4% | nt | nt | 1µM*
Cc1cc(C)n(CCC(=O)N/N=C/c2ccc(Br)c([N+](=O)[O-])c2)n1 | 0% | 6% | -23% | ? | 43%
SMILES | Tau FP inhib | VP16 counter | Tau fluor cs | Tau fibril ThT | RORg inh
COc1ccc2nc(-c3ccccc3)cc(OC)c2c1 | -4% | ? | -12% | -8% | ?
Cc1c(Cl)cccc1NC(=O)CN1C(=O)CCn2nc(-c3cccn3C)cc21 | 6% | nt | -23% | -9% | nt
O=C(O)c1ccc2c(c1)C(=O)N([C@@H](Cc1ccc(O)cc1)C(=O)O)C2=O | nt | 6.3µM* | nt | nt | 2µM*
Cc1cccc(NC(=S)NCc2ccco2)c1C | -2% | 11µM* | 1% | 4% | 7.9µM*
COc1ccc(C2CC(c3ccccc3)Oc3ccc(OC)cc32)cc1 (centres undefined) | nt | -5% | nt | nt | 28%
Cc1cc(C)c2sc(NNC(=O)C3COc4ccccc4O3)nc2c1 (centres undefined) | 10% | 18µM* | ? | ? | 2.8µM*
O=C(Nc1cnn(Cc2c(Cl)cccc2Cl)c1)c1ccc([N+](=O)[O-])cc1 | ? | ? | 25µM*[quencher] | -20% | ?
N#CC1=C2SCN(Cc3ccco3)CN2C(=O)CC1c1ccc(Cl)cc1 (centres undefined) | ? | ? | -21% | 18µM* | ?
CCCN(CCC)CCNC(=O)CN1C(=O)COc2ccc(S(=O)(=O)N3CCC(C)CC3)cc21 | -4% | nt | -9% | -3% | nt
C/C(=N\N=C1/NC(=O)C(C)S1)c1ccco1 (centres undefined) | 1% | -18% | 10% | 4% | 11µM*
Cc1ccc(N(CC(=O)N2CCN(Cc3ccccc3)CC2)S(C)(=O)=O)cc1C | nt | 2% | nt | nt | ?
CCCCNC(=O)CSc1nc2ccc(N3CCOCC3)cc2c(=O)n1Cc1ccc(OC)cc1 | -5% | -2% | -22% | ? | ?
Cc1ccc(-n2nc(C(=O)N3CCC(C)CC3)c(=O)n(C)c2=O)cc1 | -3% | nt | -1% | -2% | nt
O=C(CSc1nc(O)c(C2CCCCC2)c(=O)[nH]1)Nc1ccccc1Cl | nt | 0% | nt | nt | 15%
COc1cccc2c1NC(C(=O)O)C1CC=CC21 (centres undefined) | ? | ? | ? | 16µM* | 0%
C#CCCCO/N=C1/C[C@@H](O)[C@@H](O)[C@@H]2[C@@H]3C(=O)N(c4cccc(Oc5ccccc5)c4)C(=O)[C@H]3CC[C@@H]12 | 1%[11.6 µM] | 5%[10 µM] | -4%[11.6 µM] | -2%[11.5 µM] | 1%[10 µM]
CC(C)=CCC/C(C)=C/CO | 3% | 1% | -5% | -5% | -3%[10 µM]
O=C(O)c1ccc(NNC(=S)Nc2cc(C(F)(F)F)ccc2Cl)cc1 | nt | ? | nt | nt | 3.2µM*
Cc1ccc(C(O)(C(=O)NNc2ccc3ccccc3n2)c2ccc(C)cc2)cc1 | -3% | 8.9µM* | -10% | -4% | 10µM*
CCN(CC(=O)NC(C)(C)C)C(=O)COc1c(Cl)cc(Cl)c2ccc(C)nc12 | 4% | 3.2µM* | -16% | -14% | 1.3µM*
c1ccc2sc(Sc3ncnc4sccc34)nc2c1 | -5% | ? | -16% | ? | 10µM*
Cc1ccc(C(=O)Oc2ccc(/C=C3\C(=N)N4N=C(N5CCOCC5)SC4=NC3=O)cc2)cc1 | nt | 13µM* | nt | nt | ?
Cc1cc(C)c(O)c(-c2cc(C(=O)Nc3ccc(S(=O)(=O)N4CCOCC4)cc3)[nH]n2)c1 | ? | ? | 14µM*[quencher] | 1% | ?
Cc1[nH]oc(=O)c1N=Nc1c(Cl)cccc1Cl | -7% | -20% | -7% | ? | -22%
CCOC(=O)C(NC(=O)c1ccccc1)(OCc1ccc(F)cc1)C(F)(F)F (centres undefined) | -11% | -3% | 3% | 10% | 1%

Screening data: PubChem, National Center for Advancing Translational Sciences (NCATS)
